# Compounds with a hit are over-represented: about 4.3% of the library has one in this group of screens.
# UBC13 polyUb – inhibitors of human UBC13 polyubiquitin chain formation | TR-FRET | P61088 | inhibition, % at 20 µM | AID 485273 | 0.47% of 330,000 active; in the data active = inhibition above about 45%, passing the limit was not always enough; inconclusive = no clear call, values can overlap the other calls
# Target sequence (P61088 whole entry, looked up): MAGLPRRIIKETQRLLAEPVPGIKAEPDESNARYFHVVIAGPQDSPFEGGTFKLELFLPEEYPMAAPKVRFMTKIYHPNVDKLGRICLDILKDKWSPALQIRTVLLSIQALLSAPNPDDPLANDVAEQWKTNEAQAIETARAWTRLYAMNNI
# Yeast superoxide – lowers age-related superoxide in aged yeast cells | 0.18% of 330,000 active | superoxide response (% of plate mean), % at 10 µM | AID 2690 | S. cerevisiae aged cells, superoxide DHE fluorescence; hits give low values;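 active = superoxide response under a set limit, about three screen SD below normal, cut at about 65% in these data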;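 note: yeast aged for seven days with compound at 30 °C before DHE staining; 100% = average MFI of all compound-treated wells on the plate with controls excluded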
# GRIN3A LBD mod – modulators (binders) of human NR3A ligand-binding domain; NR3A LBD differential scanning fluorimetry, Tm shift; 0% = protein alone, 100% = glycine-bound protein; Tm shift relative to glycine control, % at 25 µM; 2.5% of 340,000 active; AID 1259313;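 active = melting temperature shift of at least 10% of the positive control shift, at one fixed dose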
# dFosB activator – activators of mouse delta FosB homodimer; P13346; purified delta FosB, TAMRA-CDK5 oligo fluorescence polarization; percent of positive-control signal above neutral wells; activation, % at 25 µM; 0.99% of 340,000 active; AID 493131;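 active = mean activation above about 17%, with every replicate also reaching it, limit read from the data, passing the limit was not always enough; inconclusive = only one of the two conditions met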
# NALP1 inh – inhibitors of NALP1 inflammasome in yeast; S. cerevisiae NALP1/ASC/caspase-1 growth, X-gal OD620, 72 h; inhibition, % at 10 µM; 0.61% of 280,000 active; AID 2071; in the data active = inhibition mostly above about 24%, no sharp cut-off; inactive = mostly below about 32%
# Starred values were filed as active, the others as inactive; ? = inconclusive; . = not tested or not shown.
SMILES,UBC13 polyUb,Yeast superoxide,GRIN3A LBD mod,dFosB activator,NALP1 inh
O=C(N/N=C/c1c(Cl)[nH]c2ccccc12)c1ccc2c(c1)OCCO2,4.2,98.1,17.7*,.,21.2
S=C(NCCc1ccccc1)Nc1ccc(Cl)cc1,-1.8,96.6,27.3*,1.0,21.9
O=C(Nc1nc(-c2ccco2)c(-c2ccco2)s1)C1CCC1,17.8,98.2,-8.0,-11.7,47.0
Cc1ccc(NC(=O)c2cccc(NC(=O)/C=C/c3ccco3)c2)cc1C,0.4,122.8,15.3*,1.1,26.5
Nc1nc(Nc2cccc(Cl)c2)nc(NCc2ccco2)c1[N+](=O)[O-],7.4,100.1,4.0,58.4*,3.6
Cc1c(NC(=O)CSc2nncn2-c2ccccc2)c(=O)n(-c2ccccc2)n1C,-7.8,122.6,-1.1,-1.3,.
CC(=O)c1ccc(N2CCN(C(=O)COc3ccccc3F)CC2)c(F)c1,-16.7,108.5,10.1*,-1.0,-1.6
O=C1NN(c2ccc(F)c(Cl)c2)C(=O)/C1=C\c1cccc(OC(=O)c2cccs2)c1,10.2,111.9,24.3*,-15.5,7.8
CN1CCN(C(=O)C2=C[C@@H](C3CCCCC3)C[C@@H](OCc3ccc(CO)cc3)O2)CC1,-4.2,98.0,1.3,-1.8,24.3*
O=C(COc1ccc(Cl)cc1)Nc1cc(NC(=O)COc2ccc(Cl)cc2)cc(C(=O)O)c1,-6.8,105.2,12.1*,-8.4,-5.1
O=C(Cn1ncc2c([nH]c3ccccc32)c1=O)Nc1ccc(CN2CCCCC2)cc1,10.0,83.7,-0.1,-2.7,7.4
O=C(/C(N=Nc1cccc(C(F)(F)F)c1)=C(/O)c1cccs1)C(F)(F)F,-14.0,98.5,17.4*,-8.7,-6.2
Cc1cc(-c2nc3cc(F)ccc3s2)ccc1N,.,.,13.0*,-11.1,.
C[C@H](CO)N1C[C@H](C)[C@@H](CN(C)S(=O)(=O)c2ccccc2)Oc2ccc(NC(=O)Nc3ccc4c(c3)OCO4)cc2C1=O,3.6,90.9,-3.3,-11.4,.
O=C(O)c1cccc2c1/C(=N/Nc1ccc([N+](=O)[O-])cc1[N+](=O)[O-])c1ccccc1-2,-23.7,105.0,-2.5,-1.6,7.0
Oc1ccc(-c2nc3ccccc3s2)c(O)c1,32.8,90.3,38.9*,3.0,8.2
O=C(Cc1cccs1)Nc1ccc(-c2nc3ccccc3[nH]2)cc1,8.9,106.8,32.4*,13.9,34.0
C[C@H]1CN([C@@H](C)CO)C(=O)Cc2cc(NC(=O)CCC(F)(F)F)ccc2O[C@H]1CN(C)CC1CC1,17.8,99.6,0.1,-0.2,.
O=C(Nc1ccc(Cl)c(Cl)c1)Nc1nc(-c2ccccc2)cs1,-16.3,118.8,159.9*,2.4,25.1
CCCCC1(c2ccc(F)cc2)NC(=O)N(CC(=O)Nc2ccc(N3CCOCC3)cc2)C1=O (stereo unspecified),-12.9,117.2,11.6*,-14.0,.
C[C@H](CO)N1C[C@H](C)[C@@H](CN(C)S(=O)(=O)c2ccc(F)cc2)Oc2ccc(NS(=O)(=O)c3ccccc3)cc2C1=O,10.5,110.0,2.1,-2.6,.
COc1ccccc1CNC(=O)C12CC3CC(CC(C3)C1)C2,-3.2,62.2*,-1.6,-0.1,-4.0
COc1ccc(OCC(=O)Nc2ccc(NC(=O)c3cccs3)cc2)cc1,3.3,84.3,32.3*,-7.2,0.2
c1ccc2c(c1)CC/C2=N/Nc1nc2ccccc2[nH]1,-1.0,92.2,-5.3,30.7*,-0.2
COc1cccc(C(=O)N=c2sc3c(C)ccc(OC)c3n2C)c1,23.2,104.4,12.3*,0.0,25.8
SMILES,UBC13 polyUb,Yeast superoxide,GRIN3A LBD mod,dFosB activator,NALP1 inh
O=C(CNC(c1ccccc1)c1ccccc1)Nc1ccccc1-c1ccccc1,1.3,82.7,16.9*,-8.1,26.8
COc1cc(O)c(/C=N/NC(=O)c2ccncc2)c(OC)c1[N+](=O)[O-],-30.7,80.9,2.7,-3.6,10.2
CCOC(=O)N1CCC(NC(=O)c2ccccc2C(=O)O)CC1,-3.1,98.1,1.3,2.4,.
O=C(N/N=C/c1cc(Br)ccc1O)Nc1ccccc1,1.3,97.4,27.7*,0.4,17.6
COc1ccc(C(=O)Nc2c(N)nc(SCC(=O)Nc3ccc(NC(C)=O)cc3)[nH]c2=O)cc1OC,-0.4,102.1,-0.9,4.0,-11.3
Cc1cc[n+](CC[n+]2ccc(C)cc2)cc1,-2.8,98.7,1.8,4.9,.
CC(C)[C@H](NC(=O)c1ccccc1)C(=O)OCC(=O)NCc1ccc(F)cc1,-1.6,84.1,-0.3,1.4,-4.6
COC(=O)c1ccc(N2CCN(c3ccccc3)CC2)c(N)c1,11.6,108.2,1.8,8.1,-7.5
COC(=O)c1c(C)nn(-c2ccc(F)c(Cl)c2)c1-c1cc(C)on1,3.3,104.2,-1.5,-7.1,9.0
CC(=O)NNc1nc2ccccc2s1,4.4,96.0,-14.2,-0.4,-7.2
